# PTPN22 inh 2 = inhibitors of human LYP (PTPN22) phosphatase. recombinant LYP catalytic domain, DiFMUP fluorescence. actives 0.21% (n = 96,000). inhibition, % at 2 µM. Q9Y2R2;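 active = inhibition at 2 µM at or above a set limit, the screen mean plus 3 SD, cut at about 24% in these data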;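 note: 0% = DMSO with enzyme and 100% = enzyme fully blocked by orthovanadate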
# EphB4 antag = antagonists of human EphB4-ephrin-B2 interaction; inhibition, % at 7 µM; EphB4 LBD / TNYL-RAW-Alexa532 peptide, fluorescence polarization; actives 0.15% (n = 97,000); AID 720;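 active = inhibition above the screen-wide mean inhibition plus 3 SD, cut at about 15% in these data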;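 note: 0% = DMSO wells and 100% = excess unlabeled TNYL-RAW peptide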
# Plk1 PBD FP = blocks phosphopeptide binding to human Plk1 polo box domain | P53350 | Plk1 PBD phosphopeptide binding, fluorescence polarization | inhibition, %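 (tested at about 20 µM)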 | actives 0.13% (n = 97,000); in the data active = inhibition above about 34%, passing the limit was not always enough
# Target sequence (P53350 whole entry, looked up, the tested form may be a part): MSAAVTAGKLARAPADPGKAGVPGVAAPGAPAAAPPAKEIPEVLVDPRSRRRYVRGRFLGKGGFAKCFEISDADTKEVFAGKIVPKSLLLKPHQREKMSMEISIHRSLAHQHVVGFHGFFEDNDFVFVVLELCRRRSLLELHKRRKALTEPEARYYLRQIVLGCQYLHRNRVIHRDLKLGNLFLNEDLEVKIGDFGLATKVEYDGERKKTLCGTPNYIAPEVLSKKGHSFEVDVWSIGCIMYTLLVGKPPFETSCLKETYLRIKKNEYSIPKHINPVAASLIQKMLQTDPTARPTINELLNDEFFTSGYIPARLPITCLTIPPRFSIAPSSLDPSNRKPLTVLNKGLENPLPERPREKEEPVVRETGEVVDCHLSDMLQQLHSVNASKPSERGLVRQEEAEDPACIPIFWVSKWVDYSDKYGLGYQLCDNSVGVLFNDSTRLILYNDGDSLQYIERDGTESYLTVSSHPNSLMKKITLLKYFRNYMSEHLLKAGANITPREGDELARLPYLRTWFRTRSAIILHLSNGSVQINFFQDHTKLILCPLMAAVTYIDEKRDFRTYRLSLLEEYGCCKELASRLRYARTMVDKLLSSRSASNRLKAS
# LYP act = LYP (human) phosphatase activation; Q9Y2R2; recombinant LYP, DiFMUP fluorescence; 0 = plate median, 100 = signal doubled; activation, % at 2 µM; actives 0.11% (n = 96,000);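 active = activation at 2 µM above a set limit, the mean plus 5 SD, cut at about 37% in these data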
# PLK1 kinase inh = PLK1 (human) kinase inhibition. inhibition, % at 10 µM. actives 0.53% (n = 97,000). P53350. recombinant PLK1 kinase, TR-FRET peptide phosphorylation;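 active = inhibition of 50% or more in the single-concentration screen; inactive = inhibition below 50%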;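 note: 0% = DMSO max control and 100% = H-89 dihydrochloride min control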
# The depositor's hits bear a star; . = no result shown; [ ] = another dose, or the depositor's remark. Hits are enriched below; roughly 1.2% of the tested compounds scored in any of these assays.
SMILES,PTPN22 inh 2,EphB4 antag,Plk1 PBD FP,LYP act,PLK1 kinase inh
Cc1ccc(C(=O)NNC(=O)CSc2nnc3c(n2)[nH]c2ccc(F)cc23)cc1,29.6*,0.1,-8.0,-27.5,-11.6
Cc1oc(-c2ccccc2Cl)nc1CS(=O)CC(=O)NCc1cccs1 (stereo unspecified),-13.6,-5.2,-8.8,10.2,-1.5
O=C(CSc1nc(-c2ccccc2)c(-c2ccccc2)[nH]1)Nc1nccs1,11.7,0.7,-13.7,-8.5,61.2*
CCCNC(=O)CS(=O)Cc1nc(-c2cccc(OC)c2)oc1C (stereo unspecified),-2.1,-2.4,-9.5,1.2,-6.0
COc1cc(NC(=O)C2CCCN2S(=O)(=O)c2ccc3c(c2)CCC(=O)N3)cc(OC)c1 (stereo unspecified),-1.8,1.3,-6.5,-1.2,-11.2
CCn1c(Cc2cccc3ccccc23)nnc1SCC(=O)Nc1nccs1,6.8,1.8,-5.9,-7.2,65.3*
Cc1ccc(OCCSc2ncnc3nc[nH]c23)cc1,5.1,0.2,-9.7,-4.6,55.8*
CC(C)CNc1nnnc2c1sc1nc(N3CCOCC3)c3c(c12)CC(C)(C)SC3,24.6*,1.1,25.6,-20.9,-10.8
COc1ccc2[nH]c(=O)c(CN(Cc3ccccc3)Cc3nnnn3CC3CCCO3)cc2c1 (stereo unspecified),-6.7,15.6*,-17.0,4.1,-7.0
CCOc1ccc(C(=O)NCCn2cc(SCC(=O)Nc3cc(C)on3)c3ccccc32)cc1,-4.1,-0.7,-20.4,3.7,-0.6
Cc1ccc(CCNC(=O)CS(=O)Cc2nc(-c3cccc(C)c3)oc2C)cc1 (stereo unspecified),.,-2.1,-12.5,.,61.5*
C=CCNC(=S)NNC(=O)c1cccn(Cc2ccc(Cl)cc2)c1=O,52.8*,-1.5,-4.7,-51.6,-2.8
CC(CN(C)Cc1ccccc1)OC(=O)C1COc2ccccc2O1 (stereo unspecified),.,-4.7,-4.1,.,61.9*
Nc1nncn1C(=O)c1cccs1,-5.7,-0.1,-9.6,5.1,57.4*
CCCn1c(=O)[nH]c(=O)c2c1nc(-c1ccccc1)n2CCN1CCOCC1,4.4,11.2,11.3,-3.3,-13.4
CC(C)c1ccc(C(C(=O)NC(C)(C)C)N(C(=O)CNC(=O)c2ccco2)c2cccnc2)cc1 (stereo unspecified),3.7,-12.8,1.3,-1.7,-12.7
COC(=O)C1C2C=CC3(CN(Cc4ccco4)C(=O)C13)O2 (stereo unspecified),0.9,7.8,-3.5,-1.7,-8.4
O=C(NCc1ccccc1)C1COc2ccccc2O1 (stereo unspecified),-6.9,4.9,18.6,5.8,-4.9
Cc1cccc(NC(=O)c2ccc(S(=O)(=O)N(C)C)cc2)n1,6.9,18.0*,-21.4,-6.8,-6.6
O=C(OCc1nnc(-c2ccccc2)o1)C1CCN(S(=O)(=O)c2cccs2)CC1,-2.4,0.9,25.3,-0.4,-3.9
Cc1ccnc(SCCn2c(N3CCCCC3)nc3c2c(=O)n(C)c(=O)n3C)n1,12.8,19.6*,7.8,-10.0,-6.1
Cc1cc(C(C#N)c2ccccc2)n2ncnc2n1 (stereo unspecified),-5.8,-6.9,-5.8,3.1,52.5*
Cc1ccc(C)c(NC(=O)CSc2ncnc3nc[nH]c23)c1,0.0,1.1,-17.1,-2.4,28.5
CCOC(=O)c1[nH]c(COC(=O)CCOc2ccccc2OC)c(C(=O)OCC)c1C,12.9,-1.4,3.9,-11.0,-7.7
N=c1n(CCN2CCCCC2)c2ccccc2n1CC(O)c1cccc(Br)c1 (stereo unspecified),11.2,5.8,-26.7,-7.9,10.6
SMILES,PTPN22 inh 2,EphB4 antag,Plk1 PBD FP,LYP act,PLK1 kinase inh
O=C(O)CC1C(=O)NCCN1Cc1ccc(F)c(F)c1 (stereo unspecified),.,-3.0,-14.0,.,64.7*
COc1ccc(C(=O)n2nc(-c3ccco3)nc2N)cc1,8.9,6.5,-23.6,-9.9,-9.0
O=C(CC(O)(c1ccccc1)C(F)(F)F)c1cccs1 (stereo unspecified),-0.5,30.7*[fluorescence artefact?],-22.5,0.5,-1.8
COc1ccc(C2(CNC(C)=O)CCOCC2)cc1OC,.,-6.9,11.7,.,61.9*
CCc1c(C(=O)Nc2ccncc2)csc1C,-9.7,1.6,-5.6,9.8,34.3
Cc1ccc(NC(=O)COC(=O)c2ccc3c(c2)NC(=O)C2CCCN32)cc1C (stereo unspecified),8.5,-1.6,14.9,-8.1,-13.7
CCOC(=O)c1ccc(NC(=O)CSc2nc(NC(=O)c3ccccc3)c3c(C)c(C)oc3n2)cc1,25.3*,0.6,-9.8,-23.9,0.2
O=S(=O)(NC1CC2CCC1C2)c1ccc(Br)s1 (stereo unspecified),-5.2,0.7,-17.6,4.4,-8.8
CCOC(=O)c1c(C)[nH]c(C)c1C(=O)COC(=O)CCOc1ccccc1OC,-1.5,-5.4,0.2,0.7,65.0*
O=C(c1ccccc1)N1CCN(C2c3cccc4cccc(c34)C2NS(=O)(=O)c2ccccc2)CC1 (stereo unspecified),-1.1,4.2,-14.7,-1.5,-4.4
COc1ccc(NC(=O)C2CCCO2)cc1Cl (stereo unspecified),24.5*,-1.1,-8.6,-25.4,-5.5
COc1cccc(-c2nnc(SCC(=O)Nc3cc(C)on3)n2C)c1,0.9,-0.7,-5.3,0.6,-5.4
Cc1cc(N2CCC(C)CC2)nc2cccc(O)c12,8.1,1.7,-2.5,-8.9,62.7*
COc1ccc(C(=O)N/N=C2/SCC(=O)N2Cc2ccc3c(c2)OCO3)cc1OC,1.7,16.3*,-5.9,3.7,-3.5
Clc1ccc(-n2c(SCc3nc4ccccc4[nH]3)nnc2-c2ccncc2)cc1,-8.4,-3.9,9.4,9.0,-1.9
Cc1ccc(CNS(=O)(=O)NCc2ccccc2)cc1,-0.6,8.1,8.4,2.3,-3.2
CCCCNCc1cc(Br)c(OCc2cccs2)c(OC)c1,0.2,-0.4,23.5,5.4,-1.9
O=C(NC(=S)Nc1ccc2[nH]ncc2c1)c1ccccc1,-2.4,1.7,-17.6,-0.6,24.0
CCn1c(SCC(=O)Nc2nc(C)c(C(=O)OC)s2)nnc1C(C)C,-4.3,3.3,7.0,2.3,-5.2
C1CSC2(N1)C1CC3CC(C1)CC2C3 (stereo unspecified),-3.7,-6.6,12.2,3.6,-7.6
CC(C)c1nnc(NC(=O)c2cccs2)s1,.,2.2,-11.8,.,66.7*
COc1ccc(S(=O)(=O)N2CC3CCCN3c3cc(C(F)(F)F)ccc32)cc1 (stereo unspecified),25.0*,7.3,3.8,-21.8,-5.5
CCOC(=O)C1=C(C)NC(=O)C1CC(=O)Nc1ccccc1 (stereo unspecified),-1.2,1.4,12.7,-1.7,-10.5
Cc1ccsc1C1C2=C(CCCC2=O)Nc2ncnn21 (stereo unspecified),5.0,2.9,-10.4,-4.5,61.2*
Nc1nncn1C(=O)c1c(Cl)cccc1Cl,3.3,-5.5,-5.2,-2.9,7.2
CN1C(=O)S/C(=C/c2cccnc2)C1=O,-1.4,18.5*,-2.3,4.6,-3.8
S=C1NNC2(NN1)C1CC3CC(C1)CC2C3,-7.9,3.3,-6.8,4.9,55.6*
Cc1ccc(C)c(C(=O)n2cnnc2N)c1,8.1,1.3,7.5,-4.6,54.5*

# Screening results (PubChem BioAssay)
